In the supplement of paper PMC10127200:
Structures can show the parent of a compound that is named as a salt.

Legend:
Assay in all cases: Euclidean distance of Cell Painting phenotypic profile (signed KS, 77 features) to DMSO centroid (dimensionless distance); 5 or 10 uM (library dependent); higher = stronger phenotypic change vs DMSO (phenoactivity)
Settings in all cases: 48 h
[1] = tested on: 786-O
Procedure, shortened: (§1)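 Five cancer lines and a healthy fibroblast line received library compounds at 10 or 5 uM (library-dependent, 0.1% DMSO final) for 48 h. Stained cells were imaged confocally at 20X (9 fields/well). Harmony extracted 77 features, each scored as a signed Kolmogorov-Smirnov statistic against same-plate vehicle wells. Profiles were plate-position corrected, correlation-weighted and replicate-averaged at the top dose. Phenoactivity is the Euclidean distance from each profile to the median vehicle profile.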

[2] = tested on: A549
Procedure, shortened: as §1

[3] = tested on: DU145
Procedure, shortened: as §1

[4] = tested on: FB
Procedure, shortened: as §1

[5] = tested on: HEPG2
Procedure, shortened: as §1

[6] = tested on: OVCAR4
Procedure, shortened: as §1

| SMILES | Euclidean distance [1] | Euclidean distance [2] | Euclidean distance [3] | Euclidean distance [4] | Euclidean distance [5] | Euclidean distance [6] |
| --- | --- | --- | --- | --- | --- | --- |
| COc1cc(CCc2cc(NC(=O)c3ccc(N4CC(C)NC(C)C4)cc3)n[nH]2)cc(OC)c1 (centres undefined) | 1.7 | 1.94 | 1.5 | 3.59 | 2.79 | 1.46 |
| O=S(=O)(c1ccccc1)N(CC(F)(F)F)c1ccc(C(O)(C(F)(F)F)C(F)(F)F)cc1 | 1.13 | 1.85 | 1.07 | 1.62 | 2.12 | 1.43 |
| COc1ccc2ccc(=O)oc2c1CC=C(C)C [Osthole] | 1.34 | 0.749 | 0.86 | 1.14 | 0.394 | 0.956 |
| CCCCC(CC)CN1CN(CC(CC)CCCC)CC(C)(N)C1 (centres undefined) [Hexetidine] | 0.942 | 4.33 | 6.71 | 2.79 | 0.954 | 5.33 |
| CC(=O)OCC(=O)[C@@]1(O)CC[C@H]2[C@@H]3CCC4=CC(=O)C=C[C@]4(C)[C@H]3[C@@H](O)C[C@@]21C [Prednisolone Acetate] | 1.1 | 2.13 | 2.13 | 1.96 | 0.76 | 2.1 |
| CC(C)CCNC(=O)[C@H](CC(C)C)NC(=O)[C@H]1O[C@@H]1C(=O)O [Loxistatin Acid (E-64C)] | 1.6 | 2.18 | 1.48 | 1.04 | 1.44 | 1.5 |
| O=C(O)c1ccc(Nc2ncc3c(n2)-c2ccc(Cl)cc2C(c2c(F)cccc2F)=NC3)cc1 | 2.83 | 3.8 | 2.7 | 2.34 | 3.27 | 3.07 |
| Cc1ccc(NC(=O)c2ccc(CN3CCN(C)CC3)cc2)cc1Nc1nccc(-c2cccnc2)n1 [Imatinib Mesylate (STI571)] | 1.63 | 2 | 1.67 | 2.28 | 1.61 | 1.55 |
| CCc1nc(-c2cccc(C)c2)c(-c2ccnc(NC(=O)c3ccccc3)c2)s1 | 1.58 | 0.983 | 1.46 | 1.37 | 1.19 | 1.34 |
| COc1cc(C(C)=O)ccc1O [Apocynin] | 0.601 | 1.23 | 0.921 | 0.872 | 1.6 | 0.864 |
| CC(=O)Nc1ccc(CC(=O)O)cc1 [Actarit] | 1.12 | 0.862 | 0.902 | 1.09 | 0.464 | 0.872 |
| CC1=C(C(=O)O)N2C(=O)[C@@H](NC(=O)[C@H](N)C3=CCC=CC3)[C@H]2SC1 [Cefradine] | 0.837 | 0.567 | 0.805 | 1.14 | 0.578 | 0.907 |
| C=C1C[C@@]2(O)O[C@@]3(C[C@H]2C(C)C)[C@@H](C)CC[C@@H]13 [Curcumol] | 1.06 | 1.43 | 0.943 | 1.3 | 0.814 | 1.43 |
| CN[C@@H]1[C@@H](O)[C@@H](O[C@@H]2[C@@H](O)[C@H](O[C@H]3O[C@H](CN)[C@@H](O)[C@H](O)[C@H]3O)[C@@H](N)C[C@H]2NC(=O)[C@@H](O)CN)OC[C@]1(C)O [Isepamicin Sulphate] | 1.12 | 0.946 | 0.819 | 1.14 | 0.94 | 1.65 |
| Cc1cc(Nc2ncnc3ccc(NC4=NC(C)(C)CO4)cc23)ccc1Oc1ccn2ncnc2c1 [Irbinitinib (ARRY-380. ONT-380)] | 1.56 | 1.62 | 1.3 | 1.15 | 1.12 | 1.29 |
| CC[C@H]1OC(=O)[C@H](C)[C@@H](O[C@H]2C[C@@](C)(OC)[C@@H](O)[C@H](C)O2)[C@H](C)[C@@H](O[C@@H]2O[C@H](C)C[C@H](N(C)C)[C@H]2O)[C@](C)(O)C[C@@H](C)CN(C)[C@H](C)[C@@H](O)[C@]1(C)O [Azithromycin] | 0.885 | 0.638 | 1.38 | 1.53 | 2.1 | 1.08 |
| CN(C)CC[C@H](CSc1ccccc1)Nc1ccc(S(=O)(=O)NC(=O)c2ccc(N3CCN(Cc4ccccc4-c4ccc(Cl)cc4)CC3)cc2)cc1[N+](=O)[O-] | 0.812 | 2.83 | 1.36 | 0.853 | 0.522 | 1.01 |
| CCCCc1oc2ccccc2c1C(=O)c1cc(I)c(OCCN(CC)CC)c(I)c1 [Amiodarone HCl] | 1.56 | 1.84 | 2.02 | 1.95 | 2.01 | 2.4 |
| CCCCC1C(=O)N(c2ccccc2)N(c2ccccc2)C1=O [Phenylbutazone] | 0.905 | 0.759 | 1.5 | 1.25 | 0.482 | 1 |
| O=C(c1cccc(Cl)c1F)N1CCN(Cc2cccc(Nc3nccs3)n2)CC1 | 2.99 | 3.18 | 1.34 | 2.34 | 2.74 | 2.83 |
| Cc1cccc(Nc2ccncc2S(=O)(=O)NC(=O)NC(C)C)c1 [Torsemide] | 0.608 | 0.66 | 0.572 | 0.798 | 0.917 | 0.866 |
| O=C1c2ccc(Nc3ccc(F)cc3F)cc2CCc2ccc(OC[C@H](O)CO)cc21 [Skepinone-L] | 1.06 | 1.85 | 1.78 | 2.05 | 0.828 | 1.31 |
| Cn1cc(Nc2nccc(N3C[C@H]4CC[C@@H](C3)N4C(=O)[C@@H]3CC3(F)F)n2)cn1 | 1.66 | 1.31 | 0.715 | 2.16 | 0.594 | 3.68 |
| CC(C(=O)O)c1ccc(C(=O)c2ccccc2)s1 (centres undefined) [Tiaprofenic acid] | 1.13 | 0.629 | 0.684 | 0.967 | 0.859 | 0.857 |
